Laboratory results from PubChem BioAssay AID1159580 (chemical genetic matrix, 2015).
Hit rate of the full screen: of about 5,500 compounds, about 2,000 (36%) were called active. Inconclusive results (about 18%) are left out. The list shows a part of the results. Unmarked numbers belong to inactive results. Rule as the data show it: active = normalized growth mostly below about 0.91 (no sharp cut-off); inconclusive = no clear call, values can overlap the other calls; inactive = mostly above about 0.92.

Assay: chemical genetic growth profiling, strain panel (AID 1159580);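 also: tested at 20 µM; growth read once vehicle control cultures reached saturation at 30 °C; 1 = growth at the plate median or of vehicle wells; lower values mean less growth of the strain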
Conditions: S. cerevisiae deletion strains, growth OD
[1] = locus YAR019C, strain CDC15, active compounds read low
[2] = locus YBL105C, strain PKC1, active compounds read low
[3] = locus YBR135W, strain CKS1, active compounds read low
[4] = locus YBR136W, strain MEC1, active compounds read low
[5] = locus YBR160W, strain CDC28, active compounds read low
[6] = locus YDL017W, strain CDC7, active compounds read low
[7] = locus YDL028C, strain MPS1, active compounds read low
[8] = locus YDL101C, strain DUN1, active compounds read low
[9] = locus YDL108W, strain KIN28, active compounds read low
[10] = locus YDL132W, strain cdc53, active compounds read low
[11] = locus YDL214C, strain PRR2, active compounds read low
[12] = locus YDR052C, strain DBF4, active compounds read low
[13] = locus YDR054C, strain cdc34, active compounds read low
[14] = locus YDR226W, strain ADK1, active compounds read low
[15] = locus YDR477W, strain SNF1, active compounds read low
[16] = locus YER123W, strain YCK3, active compounds read low
[17] = locus YER133W, strain GLC7, active compounds read low
[18] = locus YFL009W, strain cdc4, active compounds read low
[19] = locus YFL029C, strain CAK1, active compounds read low
[20] = locus YFR003C, strain YPI1, active compounds read low
[21] = locus YFR019W, strain FAB1, active compounds read low
[22] = locus YFR028C, strain CDC14, active compounds read low
[23] = locus YGR040W, strain KSS1, active compounds read low
[24] = locus YGR052W, strain FMP48, active compounds read low
[25] = locus YGR092W, strain DBF2, active compounds read low
[26] = locus YHR030C, strain SLT2, active compounds read low
[27] = locus YHR079C, strain IRE1, active compounds read low
[28] = locus YHR082C, strain KSP1, active compounds read low
[29] = locus YHR205W, strain SCH9, active compounds read low
[30] = locus YIL147C, strain SLN1, active compounds read low
[31] = locus YJL095W, strain BCK1, active compounds read low
[32] = locus YJL128C, strain PBS2, active compounds read low
[33] = locus YJL157C, strain FAR1, active compounds read low
[34] = locus YJR016C, strain ILV3, active compounds read low
[35] = locus YJR066W, strain TOR1 (second series), active compounds read low
[36] = locus YJR066W, strain TOR1, active compounds read low
[37] = locus YKL048C, strain ELM1, active compounds read low
[38] = locus YKL067W, strain YNK1, active compounds read low
[39] = locus YKL101W, strain HSL1, active compounds read low
[40] = locus YKL193C, strain SDS22, active compounds read low
[41] = locus YKL203C, strain TOR2, active compounds read low
[42] = locus YLR113W, strain HOG1, active compounds read low
[43] = locus YLR133W, strain CKI1, active compounds read low
[44] = locus YLR403W, strain SFP1, active compounds read low
[45] = locus YML070W, strain DAK1, active compounds read low
[46] = locus YMR001C, strain CDC5, active compounds read low
[47] = locus YMR205C, strain PFK2 (second series), active compounds read low
[48] = locus YMR277W, strain FCP1, active compounds read low
[49] = locus YNL006W, strain LST8, active compounds read low
[50] = locus YNL020C, strain ARK1, active compounds read low
[51] = locus YNL161W, strain CBK1, active compounds read low
[52] = locus YNL183C, strain NPR1, active compounds read low
[53] = locus YNL207W, strain RIO2, active compounds read low
[54] = locus YNL222W, strain SSU72, active compounds read low
[55] = locus YNL307C, strain MCK1 (second series), active compounds read low
[56] = locus YOL078W, strain AVO1, active compounds read low
[57] = locus YOL136C, strain PFK27, active compounds read low
[58] = locus YOR061W, strain CKA2, active compounds read low
[59] = locus YOR119C, strain RIO1, active compounds read low
[60] = locus YOR231W, strain MKK1, active compounds read low
[61] = locus YOR329C, strain SCD5, active compounds read low
[62] = locus YPL031C, strain PHO85, active compounds read low
[63] = locus YPL153C, strain RAD53, active compounds read low
[64] = locus YPL204W, strain HRR25, active compounds read low
[65] = locus YPL209C, strain IPL1, active compounds read low
[66] = locus YPL256C, strain CLN2, active compounds read low
[67] = locus YPR025C, strain CCL1, active compounds read low
[68] = locus YPR106W, strain ISR1, active compounds read low
[69] = locus YPR111W, strain DBF20, active compounds read low
[70] = strain NNK1, active compounds read low
[71] = strain TSCII, active compounds read low

CS/C(Nc1cccc(C(F)(F)F)c1)=C(/C#N)S(=O)(=O)c1ccc(Cl)cc1
normalized growth [1]: 0.951
normalized growth [2]: 0.945
normalized growth [3]: 0.953
normalized growth [4]: 0.941
normalized growth [5]: 0.948
normalized growth [6]: 0.948
normalized growth [7]: 0.957
normalized growth [8]: 0.953
normalized growth [9]: 0.949
normalized growth [10]: 0.953
normalized growth [11]: 0.96
normalized growth [12]: 0.932
normalized growth [13]: 0.946
normalized growth [14]: 0.931
normalized growth [15]: 0.963
normalized growth [16]: 0.941
normalized growth [17]: 0.971
normalized growth [18]: 0.942
normalized growth [19]: 0.934
normalized growth [20]: 0.944
normalized growth [21]: 0.957
normalized growth [22]: 0.948
normalized growth [23]: 0.947
normalized growth [24]: 0.943
normalized growth [25]: 0.937
normalized growth [26]: 0.996
normalized growth [27]: 0.987
normalized growth [28]: 1.01
normalized growth [29]: 0.914
normalized growth [30]: 0.953
normalized growth [31]: 0.916
normalized growth [32]: 0.935
normalized growth [33]: 0.954
normalized growth [34]: 0.944
normalized growth [35]: 0.95
normalized growth [36]: 0.988
normalized growth [37]: 0.946
normalized growth [38]: 0.972
normalized growth [39]: 0.954
normalized growth [40]: 0.951
normalized growth [41]: 1
normalized growth [42]: 0.882
normalized growth [43]: 0.945
normalized growth [44]: 0.925
normalized growth [45]: 0.962
normalized growth [46]: 0.948
normalized growth [47]: 0.978
normalized growth [48]: 0.956
normalized growth [49]: 0.958
normalized growth [50]: 0.943
normalized growth [51]: 0.94
normalized growth [52]: 0.992
normalized growth [53]: 0.936
normalized growth [54]: 0.957
normalized growth [55]: 0.926
normalized growth [56]: 0.951
normalized growth [57]: 0.915
normalized growth [58]: 0.985
normalized growth [59]: 1.01
normalized growth [60]: 0.94
normalized growth [61]: 0.951
normalized growth [62]: 0.956
normalized growth [63]: 0.973
normalized growth [64]: 0.911
normalized growth [65]: 0.943
normalized growth [66]: 0.981
normalized growth [67]: 0.946
normalized growth [68]: 0.954
normalized growth [69]: 0.949
normalized growth [70]: 0.947
normalized growth [71]: 0.942

N#C/C(=N/Nc1cccc(C(F)(F)F)c1)C(=O)c1csc(-c2cccnc2)n1
normalized growth [1]: 0.96
normalized growth [2]: 0.958
normalized growth [3]: 0.955
normalized growth [4]: 0.962
normalized growth [5]: 0.961
normalized growth [6]: 0.96
normalized growth [7]: 0.962
normalized growth [8]: 0.964
normalized growth [9]: 0.963
normalized growth [10]: 0.964
normalized growth [11]: 0.83
normalized growth [12]: 0.945
normalized growth [13]: 0.939
normalized growth [14]: 0.963
normalized growth [15]: 0.762
normalized growth [16]: 0.56 (active)
normalized growth [17]: 0.883
normalized growth [18]: 0.96
normalized growth [19]: 0.955
normalized growth [20]: 0.961
normalized growth [21]: 0.364 (active)
normalized growth [22]: 0.967
normalized growth [23]: 0.832
normalized growth [24]: 0.566 (active)
normalized growth [25]: 0.297 (active)
normalized growth [26]: 0.115 (active)
normalized growth [27]: 0.139 (active)
normalized growth [28]: 0.292 (active)
normalized growth [29]: 0.75
normalized growth [30]: 0.96
normalized growth [31]: 0.232 (active)
normalized growth [32]: 0.923
normalized growth [33]: 0.802
normalized growth [34]: 0.954
normalized growth [35]: 0.578 (active)
normalized growth [36]: 0.343 (active)
normalized growth [37]: 0.632 (active)
normalized growth [38]: 0.854
normalized growth [39]: 0.534 (active)
normalized growth [40]: 0.959
normalized growth [41]: 0.763
normalized growth [42]: 0.34 (active)
normalized growth [43]: 0.711 (active)
normalized growth [44]: 0.776
normalized growth [45]: 0.578 (active)
normalized growth [46]: 0.964
normalized growth [47]: 0.807
normalized growth [48]: 0.955
normalized growth [49]: 0.961
normalized growth [50]: 0.626 (active)
normalized growth [51]: 0.956
normalized growth [52]: 0.46 (active)
normalized growth [53]: 0.941
normalized growth [54]: 0.96
normalized growth [55]: 0.461 (active)
normalized growth [56]: 0.955
normalized growth [57]: 0.529 (active)
normalized growth [58]: 0.85
normalized growth [59]: 0.838
normalized growth [60]: 0.198 (active)
normalized growth [61]: 0.966
normalized growth [62]: 0.484 (active)
normalized growth [63]: 0.317 (active)
normalized growth [64]: 0.464 (active)
normalized growth [65]: 0.957
normalized growth [66]: 0.236 (active)
normalized growth [67]: 0.956
normalized growth [68]: 0.971
normalized growth [69]: 0.958
normalized growth [70]: 0.95
normalized growth [71]: 0.954
